Screening results from PubChem BioAssay.
esBAF inh: SWI/SNF esBAF complex inhibition; mouse ES cells, Bmi1-luciferase knock-in reporter, 24 h; 100% = twice the neutral-well signal; reporter increase, % at 12.5 µM; 2% of 350,000 active; AID 602393; in the data active = activation above about 40%; inconclusive = no clear call, values can overlap the other calls;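 also: 0% = median of the plate's neutral control wells and 100% = double that signal; a rise in the Bmi1 reporter signal indicates esBAF inhibition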
Wnt act: Wnt/beta-catenin pathway activation; AID 743398; Wnt/beta-catenin reporter cell assay, activator, plate reader; 1.2% of 300,000 active; activation, % at 9.35 µM; in the data active = activation above about 30%, passing the limit was not always enough; inconclusive = no clear call, values can overlap the other calls;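 also: 0% = neutral control wells and 100% = positive control wells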
MITF TRPM1 HTS: activators of MITF-driven TRPM1 promoter activity in SK-MEL-5 cells; SK-MEL-5 TRPM1-promoter luciferase, 24 h; % of positive control, neutral wells = 0; activation, % at 12.5 µM; 0.75% of 300,000 active; AID 588334;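 active = mean activation of at least 80% with every replicate also reaching 80%; inconclusive = mean reaches 80% but some replicate falls short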;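 also: 0% = neutral control wells and 100% = parthenolide positive control wells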
AF4-AF9 inh: blocks AF4 peptide binding to human AF9. P42568. AID 651704. 0.47% of 350,000 active. inhibition, % at 10 µM. AlphaScreen, biotin-AF4 peptide binding to FLAG-AF9;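 active = every replicate reaching a set inhibition limit, whatever the replicate mean, cut at about 25% in these data; inconclusive = mean inhibition reaches that limit but some replicates miss it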;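 also: 0% = plate neutral control median and 100% = total signal loss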
Target sequence (P42568 whole entry, looked up): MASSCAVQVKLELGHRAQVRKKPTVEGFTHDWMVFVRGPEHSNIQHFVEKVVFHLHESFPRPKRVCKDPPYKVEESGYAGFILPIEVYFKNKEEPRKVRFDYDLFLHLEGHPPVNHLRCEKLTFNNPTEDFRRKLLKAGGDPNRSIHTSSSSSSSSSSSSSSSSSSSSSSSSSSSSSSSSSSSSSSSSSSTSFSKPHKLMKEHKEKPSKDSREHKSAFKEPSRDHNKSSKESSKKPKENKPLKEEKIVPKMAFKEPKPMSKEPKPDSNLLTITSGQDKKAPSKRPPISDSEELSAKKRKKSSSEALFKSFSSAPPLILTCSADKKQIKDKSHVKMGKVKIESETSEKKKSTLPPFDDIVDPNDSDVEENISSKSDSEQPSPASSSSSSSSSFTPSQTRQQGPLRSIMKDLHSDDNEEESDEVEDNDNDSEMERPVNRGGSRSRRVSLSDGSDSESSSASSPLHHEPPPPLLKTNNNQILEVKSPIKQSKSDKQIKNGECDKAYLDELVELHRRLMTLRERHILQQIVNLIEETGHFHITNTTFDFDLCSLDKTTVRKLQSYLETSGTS
Ecoli rRNA inh: inhibits bacterial ribosomal RNA function over humanized ribosomes; GFP signal change (wild-type ribosome), % (no concentration beside the values); 1.6% of 350,000 active; E. coli WT GFP vs humanized-ribosome RFP mutants, fluorescence, 24 h; hits give low values; DMSO median 0, no signal -100; AID 720706;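 active = significant combined selectivity score with lowered wild-type GFP, culture density cut under 30%, mutant RFP and density less affected; inactive = any of these conditions unmet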
* hit, by the source's call; ? = inconclusive; . = no result shown. Sampled rows, rich in hits. Any-hit rate of the full collection: about 3.7%.

SMILES	esBAF inh	Wnt act	MITF TRPM1 HTS	AF4-AF9 inh	Ecoli rRNA inh
CC(C)(C)c1ccccc1NC(=O)C1=COCCO1	-1	2	10	-2	4
O=C(OCc1ccccc1F)c1ccc2c(c1)-c1ccccc1C2=O	44*	-1	?	8	13
N#Cc1c(NC(=O)c2ccncc2)sc2c1CCC2	.	7	15	7	1
O=C(N/N=C/c1ccccn1)c1cc(-c2ccc3ccccc3c2)n[nH]1	.	5	-3	1	-55
O=C(COc1ccc(S(=O)(=O)N2CCCCC2)cc1Cl)N1CCCC1	2	-2	1	-2	1
CN(c1cc2c(c3c1ccn3C)C1CCC2C1)C1CCCCC1 (configuration not stated)	-2	1	.	39*	-7
CCCSc1nsc(NC(=O)c2cccnc2OCC)n1	.	-1	-10	-1	-14
C[C@H](CO)N1C[C@H](C)[C@@H](CN(C)C(=O)C2CCOCC2)Oc2ncc(-c3cccc(F)c3)cc2C1=O	-3	.	.	-5	-3
COc1ccccc1NC(=O)c1oc2ccc(C)cc2c1C	48*	5	.	.	.
COc1ccc(NC(=O)/C=C/c2cccc(Br)c2)cn1	67*	-4	44	3	2
Cc1ccc(Cc2cc(-c3ccc(C)cc3)n[nH]c2=O)cc1	.	0	.	-2	5
CN(C)CCCN(C(=O)c1ccc(S(=O)(=O)N2CCc3ccccc32)cc1)c1nc2c(Cl)cccc2s1	-3	-1	-57	7	-40*
CC1CCCN(Cc2c(C(=O)N3CCc4ccccc4C3)nc3ccc(Cl)cn23)C1 (configuration not stated)	3	-1	-19	4	-25*
O=C(/C=C/c1ccc(Cl)cc1)NCCc1ccccc1	37	12	44	-1	.
Oc1ccc(C=NNC(=S)Nc2ccc(F)cc2)c(O)c1	?	37*	17	10	-22
CCC(=O)N[C@@H]1CC[C@@H](CCNC(=O)Nc2ccc(F)cc2)O[C@@H]1CO	-4	-2	.	0	0
Cc1csc(NC(=O)C(CC(C)C)NS(=O)(=O)c2ccc3c(c2)oc(=O)n3C)n1 (configuration not stated)	18	2	23	5	-5
COc1cccc(CN2CC3(CCN(C)CC3)c3c([nH]c4cc(OC)ccc34)[C@H]2CO)c1	.	.	.	5	0
COC(=O)C1=NN(C(=O)c2ccc(Br)cc2)C(O)(C(C)(C)C)C1 (configuration not stated)	.	1	4	-3	-24*
COc1ccc(-c2csc(N(CCCN(C)C)C(=O)c3ccccc3C)n2)cc1	-12	-2	.	31*	-32
O=C(Nc1ccc(F)c(F)c1)c1ccc(F)c(S(=O)(=O)N2CCC3(CC2)OCCO3)c1	.	-1	-10	-1	-27*
Cc1ccc(-c2nc(C#N)c(NCc3ccco3)o2)cc1	73*	.	.	.	.
O=C(/C=C/c1ccc(Br)cc1)NC1CCCCCC1	30	13	74	.	.
CCc1ccc(N2CN(CCc3ccccc3)CNC2=S)cc1	.	-3	.	-2	.
O=C(NC1=NCCS1)c1ccc(OCC2CCCO2)cc1 (configuration not stated)	-3	40*	28	.	.
SMILES	esBAF inh	Wnt act	MITF TRPM1 HTS	AF4-AF9 inh	Ecoli rRNA inh
Cc1ccc(-c2csc(NC(=O)c3c(C)noc3C)n2)cc1C	20	-4	44	1	0
O=C(NCCc1ccccc1)c1cccc(Br)c1	53*	15	.	-2	-9
Nc1ccc(-c2nc3ncccc3o2)c(Cl)c1	?	42*	43	-3	-9
CCC(=O)N(C)C[C@H]1Oc2cc(-c3ccc(F)cc3)ccc2S(=O)(=O)N([C@@H](C)CO)C[C@H]1C	-15	.	.	-2	-2
COc1ccc(S(=O)(=O)Nc2ccc3c(c2)C(=O)N([C@@H](C)CO)C[C@H](C)[C@@H](CN(C)S(=O)(=O)c2ccc(Cl)cc2)O3)cc1	-4	.	.	.	-6
Cc1cc(C)c2cccc(N)c2n1	-5	-2	5	-3	-23*
CS(=O)(=O)c1ccccc1-c1csc(N2CCC(C(N)=O)CC2)n1	.	-2	.	-1	1
CN(Cc1ccon1)Cc1cn(C)nc1-c1cccc(Cl)c1	.	0	-2	0	-4
C[C@@H]1CN([C@H](C)CO)C(=O)c2cc(N(C)C)ccc2O[C@H]1CN(C)Cc1ccc(Cl)c(Cl)c1	-4	.	.	28*	-12
COc1ccc(N2C(=O)CCC(C(=O)NCc3cccnc3)C2c2ccc(OC)c(OC)c2)cc1 (configuration not stated)	.	-3	7	.	.
O=C(Nc1ccc(NC(=O)c2ccco2)nc1)c1cccc(F)c1	11	31*	67	6	10
O=C(O)c1nn(CCOc2ccccc2F)c(=O)c2ccccc12	10	-1	19	-2	-6
CCC(C)C(=O)Nc1nc2ccc(S(C)(=O)=O)cc2s1 (configuration not stated)	.	3	23	-2	6
NNc1nc2cc3c(cc2s1)OCCO3	1	16	-14	12	-5
CC(C)OC(=O)c1cc2ccccc2[nH]1	66*	9	49	.	.
COc1ccc2c(c1OC)C(=O)N(c1ccc(F)cc1)C2	29	38*	?	-2	-8
COc1cc(/C=N/NC(=O)c2cccc([N+](=O)[O-])c2)ccc1OCc1ccccc1	43*	11	?	4	10
Oc1c(C=Nc2ccccc2)sc2ccccc12	.	-1	17	13	1
COc1cccc(OCc2cc(C(=O)N(C)Cc3nccn3C)no2)c1	69*	29	?	0	3
CCOC(=O)c1c(C)[nH]c(C(=O)COC(=O)C2CC2)c1C	?	-23	86*	-2	9
CCC(=O)N(C)CCc1cc2c(c(OC)c1/C=N/NS(=O)(=O)c1ccc(C)cc1)OCO2	10	-1	-1	3	-25*
COc1ccccc1/C=N/NC(=O)c1ccccc1Cl	.	-1	8	-1	18
NS(=O)(=O)c1ccc(CCNC(=O)Cc2ccc(S(=O)(=O)N3CCOCC3)s2)cc1	6	1	-2	2	5
CC(Sc1nc2ccccc2s1)C(=O)Nc1ccc2c(c1)OCO2 (configuration not stated)	.	.	6	.	.
Cc1c(C(=O)Nc2nc3ccccc3[nH]2)oc2c(Cl)cccc12	49*	-3	5	-1	5
O=C(Nc1ccc2c(c1)CCC2)c1ccc(F)c(S(=O)(=O)N2CCOCC2)c1	.	83*	14	.	.
CC(=O)c1c(C)[nH]c(C(=O)Nc2ccc(Cl)cc2)c1C	60*	14	77	1	1
S=C(NCCc1ccccn1)Nc1cc(Cl)cc(Cl)c1	.	0	.	1	-32*
O=C(CC(=O)c1ccccc1)Nc1cc([N+](=O)[O-])ccc1Cl	19	-2	.	2	-1
COc1ccc(CN(C)C[C@@H]2Oc3ccc(NC(=O)Nc4c(C)noc4C)cc3CC(=O)N([C@@H](C)CO)C[C@H]2C)cc1	1	.	.	1	1
